Results from the supplement of paper PMC6555819.

Tested on: VDR:RXRa (NR concentration 270 nM, RXRa partner concentration 90 nM)
Experiment: PBM binding z-score (relative to random genomic background probes); higher = stronger binding; sequences stand for … in GC…GCGATTGACAGCGTAGAATGAAGG
Description: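 Protein-binding microarray (Agilent 4x180K custom design, double-stranded 60-nt probes: 5' GC cap, 34-nt variable region, 24-nt constant primer region; full probe sequence given). Purified or IVT nuclear receptor:RXRα heterodimers (3:1 NR:RXRα, mostly 270:90 nM) or homodimers were incubated for 1 h in PBS with 2% milk and no ligand, then detected with Alexa488 antibodies. Fluorescence from o1-orientation probes (~5 replicates averaged) was converted to z-scores against 500 random hg19 background probes. Variable regions are seed direct-repeat (DR0–DR5) sites, all their single-nucleotide variants and half-site ablations.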

Row | Sequence | PBM binding z-score
1 | TGAATGAGATTATAAGATCAGGGAACGTTGCAAA | -0.491
2 | CCAGACACGTGAAAGGTAACTCAGTCTGGTACGC | -0.114
3 | CAAACTAGCTCAAGGTCAAAGTCGGTTTGTGCCA | 4.51
4 | TCTCGGAGGACATGAAGGTCAGAGCTTTCCAGAG | 1.77
5 | CAAACTAGGTCACGAATGGTCAAAGTCGAATGAC | 3.05
6 | TCAGACAGGTGAAGCTAACTCAGGTACGCAGTCG | 0.334
7 | ATCTCTAGGTAAGACCCAGTTCAGTGAAGAACGC | 1.04
8 | ACTACCAGGCCAAGGGTCACTCAAGATTAGTCCG | 3.07
9 | GCTAGTTGGTCAGTTAAAGGTCACACACCGGTCG | 3.95
10 | TCTATTAGTTGATTAGGGCAAGCGAAACAGCGGA | 0.402
11 | GCATATAGGTAATACAAGGTAAAAGTCCGATTGT | 0.085
12 | TCTTGTAGATCAGCAGGTTCAGAAAGCTGGCCAA | 3.4
13 | GCAGACAGGTGCAACGCAGGTAACTCAGGGTGGC | -0.467
14 | CTCGAAAGGTCGTGCTCAGGTGACTATACCAAAC | 3.53
15 | TCAGACAGGTGAAGGTAACTCTGGTACGCAGTCG | 0.577
16 | GCTCGGAGGTCAAGGTCAGAGCTTTGTCCGTAGA | 5.06
17 | AATACAGGGTCATCGTAGGCAAGAGTACGCACAG | 5.23
18 | TCCTGTAGATCAAAGGTTAAGAAAGCCGAAGCCT | 1.44
19 | GCTTACGGGTCAAAGTTTATAGCATGAATAGAAT | 4.3
20 | GATACAGGGTCAGCTAGAGTCCAGAGTATGGAAA | 4.13

Row | Sequence | PBM binding z-score
21 | TCTAGTTGGGCAAAGGTCACACACTCGAAATGCG | 4.65
22 | ATCTCTAGGTAACCAAGTTCAATGAATGCCGAAC | 4.66
23 | ACTCGGAGGACAAAGGTCATAGCTACGCCAGTGA | 4.68
24 | GATACAGGGTAAGCTAGAGGCCAGAGTATGGAAA | -0.409
25 | TCATATAGGTAATACAGCTGAAAGTCGGCATCTA | 0.891
26 | TGAATGAGGTTAAAGAGCAGGGAACGTGGCGTCG | 1.4
27 | CTAACTAGGTCATTGACAGGACAGTGAATAGTAA | 2.2
28 | CCTACTGGGCCATTCAGAGGCCATTGATCATATG | -0.232
29 | ATCTCTAGGTAAAAGTTCAGAGAATCCCGAGGAT | 1.43
30 | CCGACTGGGCCAAAGGTCATTGATTCCAATGCTC | 4.58
31 | ACTAGCAAGCCAAGGGTCACTCAAGATTAGTCCG | 2.68
32 | ACTATTAATTGAGACGAGGGCAACCGATAGGTTG | 0.764
33 | CCTACTGAGCCATTCAGAGGTCATTGATCATATG | 3.96
34 | CAAACTAGGTCGCCGGAAGGTCAAAGTCCGCATG | 4.5
35 | CAAACAAGGTCAAGGTCAAAGTCGGTTTGTGCCA | 6.23
36 | CCTACTGGGCCATTCAGAGGTCTTTGATCATATG | -0.301
37 | ATCTCTAGGTAAGACTCAGCTCAGTGAAGAACGC | -0.134
38 | ATCTCTAAGTAAAGATAGTTCAGTGAATGCAAAT | 0.741
39 | CCAGACAGGTGAAAGGTAACTCGGTCTGGTACGC | 0.865
40 | GTTTGTAGATCAAGGTTAAGAAAGACTAAGCTAA | 1.03
